# The supplement of paper PMC7393113
# Where a name gives a salt, the structure may show the parent alone. ± gives the standard deviation of the averaged measurements.
# Test system: iBMDM (immortalised mouse bone-marrow-derived macrophages), LPS-stimulated
# Assay: mitochondrial superoxide (MitoSOX fluorescence) fold increase over unstimulated control; higher = more LPS-induced mitochondrial ROS (less inhibition)
# Conditions: inhibitor concentration: 500 nM, LPS: 100 ng/ml
# In short: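 After 20 h in phenol-red-free 1% FCS/DMEM in black 96-well plates, immortalised mouse bone-marrow-derived macrophages were exposed to kinase inhibitors (500 nM) for 30 min, 1 μM MitoSox for 10 min and then LPS (100 ng/ml). A ClarioStar plate reader recorded fluorescence at 510/580 nm every 60 min for 4 h. The reported mitochondrial superoxide is the mean fold induction versus untreated macrophages over triplicate wells.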
SMILES,mitochondrial superoxide (time after LPS: 1 h),mitochondrial superoxide (time after LPS: 2 h),mitochondrial superoxide (time after LPS: 4 h)
Cc1ccc(C(=O)Nc2cccc(C(F)(F)F)c2)cc1Nc1nc(-c2cccnc2)nc2c1cnn2C,1.23 ± 0.037,1.27 ± 0.013,1.38 ± 0.083
OCCn1cc(-c2ccc3c(c2)CC/C3=N\O)c(-c2ccncc2)n1,1.36 ± 0.044,1.45 ± 0.064,1.49 ± 0.02
COc1cc2/c(=N/c3ccc(Br)cc3F)nc[nH]c2cc1OCC1CCN(C)CC1 [Vandetanib (ZD6474)],1.57 ± 0.036,1.63 ± 0.054,1.7 ± 0.077
COc1cc2nccc(Oc3ccc(NC(=O)Nc4ccc(F)cc4F)c(F)c3)c2cc1OC,1.13 ± 0.036,1.27 ± 0.071,1.28 ± 0.13
O=C1NC(=O)/C(=C/c2ccc(-c3ccc(F)cc3O)o2)S1,1.4 ± 0.16,1.54 ± 0.25,1.78 ± 0.2
C#Cc1cccc(Nc2ncnc3cc(OCCOC)c(OCCOC)cc23)c1 [Erlotinib HCl (OSI-744)],1.62 ± 0.033,1.66 ± 0.076,1.76 ± 0.048
Nc1nc(Nc2ccc(S(N)(=O)=O)cc2)nn1C(=O)c1c(F)cccc1F,1.15 ± 0.04,1.13 ± 0.027,1.11 ± 0.021
CNC(=O)c1cc(Oc2ccc(NC(=O)Nc3cc(C(C)(C)C)nn3-c3ccc4ncccc4c3)c(F)c2)ccn1 [DCC-2036 (Rebastinib)],1.17 ± 0.012,1.33 ± 0.075,1.6 ± 0.03
COc1ccc(-c2nc(N3CCOCC3)c3sc(CN(C)c4ncc(C(=O)NO)cn4)cc3n2)cn1,1.31 ± 0.095,1.52 ± 0.1,1.77 ± 0.17
COc1ccc(COc2cc3oc(=O)c4cc(C(C)O)ccc4c3cc2OC)cc1 (stereo unspecified) [Palomid 529 (P529)],1.1 ± 0.049,1.25 ± 0.08,1.41 ± 0.05
NC(=O)Nc1cc(-c2cccc(F)c2)sc1C(=O)N[C@H]1CCCNC1,1.08 ± 0.056,1.11 ± 0.028,1.25 ± 0.1
CC(C)n1nc(-c2cc3cc(O)ccc3[nH]2)c2c(N)ncnc21,1.03 ± 0.088,1.15 ± 0.12,1.28 ± 0.063
O=C(NOCC(O)CO)c1cc(Br)c(F)c(F)c1Nc1ccc(I)cc1F (stereo unspecified),1.31 ± 0.033,1.3 ± 0.054,1.34 ± 0.065
C=CC(=O)Nc1cccc(Nc2nc(Nc3ccc(OCCOC)cc3)ncc2F)c1,1.17 ± 0.03,1.24 ± 0.072,1.29 ± 0.019
CCS(=O)(=O)Nc1ccc2[nH]c(O)c(C(=Nc3ccc(CN4CCCCC4)cc3)c3ccccc3)c2c1 [Hesperadin],1.1 ± 0.02,1.13 ± 0.031,1.28 ± 0.046
CNC(=O)c1cc(Oc2ccc(NC(=O)Nc3ccc(Cl)c(C(F)(F)F)c3)cc2)ccn1 [Sorafenib],1.48 ± 0.09,1.45 ± 0.032,1.66 ± 0.029
CCOc1cc2ncc(C#N)c(Nc3ccc(OCc4ccccn4)c(Cl)c3)c2cc1NC(=O)/C=C/CN(C)C [Neratinib (HKI-272)],1.06 ± 0.1,1.19 ± 0.14,1.27 ± 0.092
Fc1cc(-c2cccc3ncc(-c4cnn(C5CCNCC5)c4)nc23)cc(F)c1CN1CCOCC1,1.15 ± 0.05,1.45 ± 0.13,1.69 ± 0.04
CCc1nc(-c2cccc(C)c2)c(-c2ccnc(NC(=O)c3ccccc3)c2)s1,1.17 ± 0.028,1.17 ± 0.022,1.18 ± 0.04
C[C@@H]1COC(Nc2ccc3ncnc(Nc4ccc(OCc5nccs5)c(Cl)c4)c3c2)=N1 [Varlitinib],1.3 ± 0.019,1.39 ± 0.09,1.69 ± 0.08
COc1cc2c(Oc3ccc(NC(=O)C4(C(=O)Nc5ccc(F)cc5)CC4)cc3F)ccnc2cc1OCCCN1CCOCC1,1.25 ± 0.022,1.35 ± 0.034,1.48 ± 0.03
N#Cc1c(O)c2c(-c3ccc(-c4ccccc4O)cc3)csc2[nH]c1=O,1.3 ± 0.051,1.43 ± 0.023,1.52 ± 0.034
COc1ncc(-c2ccc3nccc(-c4ccnnc4)c3c2)cc1NS(=O)(=O)c1ccc(F)cc1F,1.28 ± 0.049,1.42 ± 0.033,1.52 ± 0.077

SMILES,mitochondrial superoxide (time after LPS: 1 h),mitochondrial superoxide (time after LPS: 2 h),mitochondrial superoxide (time after LPS: 4 h)
Cc1ccccc1CN1C2=NCCN2C(=O)C2=C1CCN(Cc1ccccc1)C2,1.16 ± 0.042,1.27 ± 0.036,1.34 ± 0.13
COCCOc1ccc2c(c1)ncn2-c1ccc2cccc(N3CCC(N)CC3)c2n1,1.15 ± 0.048,1.19 ± 0.035,1.3 ± 0.038
O=C(Nc1cccc(Cl)c1)Nc1ncc(CCNc2ncnc3ccsc23)s1 [SNS-314 Mesylate],1.32 ± 0.029,1.36 ± 0.048,1.42 ± 0.08
Nc1ncnc2c1c(-c1cccc(OCc3ccccc3)c1)cn2C1CC(CN2CCCC2)C1 (stereo unspecified),1.44 ± 0.15,1.55 ± 0.18,1.62 ± 0.21
CC1(COc2ccc3c(c2)ncn3-c2ccc3cccc(N4CCC(N)CC4)c3n2)COC1,1.04 ± 0.1,1.42 ± 0.11,1.66 ± 0.13
COc1ccc2cc(-c3nc(-c4ccc([S+](C)[O-])cc4)[nH]c3-c3ccncc3)ccc2c1 (stereo unspecified) [Tie2 kinase inhibitor],0.981 ± 0.069,1.09 ± 0.058,1.19 ± 0.036
O=C(NC(NC(=S)Nc1ccc(F)c([N+](=O)[O-])c1)C(Cl)(Cl)Cl)C(c1ccccc1)c1ccccc1 (stereo unspecified),1.13 ± 0.029,1.25 ± 0.031,1.37 ± 0.015
CCCCCCCCCCCCc1ccc(S(=O)(=O)Nc2nncs2)cc1,1.21 ± 0.041,1.2 ± 0.016,1.2 ± 0.038
C[C@H](NC(=O)/C(C#N)=C/c1cccc(Br)n1)c1ccccc1,1.21 ± 0.039,1.368 ± 0.011,1.5 ± 0.04
COc1ccc(-c2ccc3c(N4CCOC[C@@H]4C)nc(N4CCOC[C@@H]4C)nc3n2)cc1CO,1.14 ± 0.024,1.19 ± 0.031,1.25 ± 0.025
COc1ccc2c(Oc3ccc(NC(=O)c4c(C)n(CC(C)(C)O)n(-c5ccccc5)c4=O)nc3)ccnc2c1,1.09 ± 0.031,1.2 ± 0.034,1.391 ± 0.0084
CN(C)C/C=C/C(=O)Nc1cc2c(Nc3ccc(F)c(Cl)c3)ncnc2cc1O[C@H]1CCOC1 [Afatinib (BIBW2992)],1.54 ± 0.068,1.6 ± 0.047,1.77 ± 0.11
CCCCOc1c(C(=O)c2c(F)cc(C)cc2F)c[nH]c2nncc1-2,1.16 ± 0.027,1.25 ± 0.066,1.37 ± 0.036
CC(C)(C)c1cc(/C=C(\C#N)C(N)=S)cc(C(C)(C)C)c1O [Tyrphostin AG 879],1.37 ± 0.06,1.42 ± 0.037,1.61 ± 0.037
COc1ccc(-c2ccc3ncc4c(c3c2)n(-c2ccc(N3CCNCC3)c(C(F)(F)F)c2)c(=O)n4C)cn1,1.1 ± 0.041,1.27 ± 0.078,1.49 ± 0.077
CS(=O)(=O)CCNCc1ccc(-c2ccc3ncnc(Nc4ccc(OCc5cccc(F)c5)c(Cl)c4)c3c2)o1,1.6 ± 0.073,1.72 ± 0.07,1.89 ± 0.18
CNC(=O)c1cccc(-c2ccc3c(N4CCOC[C@@H]4C)nc(N4CCOC[C@@H]4C)nc3n2)c1,1.18 ± 0.058,1.46 ± 0.074,1.66 ± 0.1
Nc1nc(N)c(N=O)c(OCC2CCCCC2)n1,1.17 ± 0.03,1.25 ± 0.017,1.37 ± 0.074
CNCc1ccc(-c2cc(-c3nc(-c4ccc(S(=O)(=O)C(C)C)cc4)cnc3N)on2)cc1,1.12 ± 0.068,1.24 ± 0.057,1.26 ± 0.018
CC(C)CC(=O)Nc1n[nH]c2c1CN(C(=O)C1CCN(C)CC1)C2(C)C,1.08 ± 0.049,1.13 ± 0.04,1.27 ± 0.079
CNC(=O)c1ccccc1Nc1nc(Nc2ccc(N3CCOCC3)cc2OC)ncc1Cl,1.12 ± 0.084,1.11 ± 0.056,1.23 ± 0.081
CCN1CCN(Cc2ccc(-c3cc4c(N[C@H](C)c5ccccc5)ncnc4[nH]3)cc2)CC1,1.08 ± 0.019,1.11 ± 0.04,1.25 ± 0.081
CN(C[C@@H]1COCCO1)S(=O)(=O)Nc1ccc2ccc3ncc(-c4cnn(C)c4)cc3c(=O)c2c1,1.26 ± 0.029,1.51 ± 0.054,1.76 ± 0.048

SMILES,mitochondrial superoxide (time after LPS: 1 h),mitochondrial superoxide (time after LPS: 2 h),mitochondrial superoxide (time after LPS: 4 h)
O=c1c(-c2ccc(O)cc2)coc2cc(O)cc(O)c12 [Genistein],1.22 ± 0.079,1.29 ± 0.058,1.36 ± 0.15
"Cc1[nH]c(/C=C2\C(=O)Nc3ccccc32)c(C)c1CCC(=O)O [TSU-68 (SU6668, Orantinib)]",2.12 ± 0.096,2.2 ± 0.093,2.16 ± 0.12
CC[C@@H]1C(=O)N(C)c2cnc(Nc3ccc(C(=O)NC4CCN(C)CC4)cc3OC)nc2N1C1CCCC1,1.14 ± 0.063,1.19 ± 0.038,1.39 ± 0.028
Cc1nc(Nc2ncc(C(=O)Nc3c(C)cccc3Cl)s2)cc(N2CCN(CCO)CC2)n1 [Dasatinib],1.51 ± 0.022,1.61 ± 0.069,1.85 ± 0.068
N#Cc1ccc2[nH]c(O)c(-c3ccc(CN4CCOCC4)cn3)c2c1,1.08 ± 0.043,1.24 ± 0.097,1.38 ± 0.045
CC(C)(C#N)c1ccc(N2C(=O)OCc3cnc4ccc(-c5cnc6ccccc6c5)cc4c32)cc1,1.4 ± 0.039,1.48 ± 0.056,1.676 ± 0.013
Cc1ccccc1-n1c(Cn2nc(-c3cccc(O)c3)c3c(N)ncnc32)nc2cccc(C)c2c1=O,1.28 ± 0.017,1.34 ± 0.033,1.42 ± 0.034
Cn1cnc2c(F)c(Nc3ccc(Br)cc3F)c(C(=O)NOCCO)cc21,1.13 ± 0.046,1.26 ± 0.038,1.29 ± 0.028
Cc1ccc(Nc2nccc(N(C)c3ccc4c(C)n(C)nc4c3)n2)cc1S(N)(=O)=O [Pazopanib],1.19 ± 0.042,1.13 ± 0.082,1.26 ± 0.015
CNC(=O)Nc1ccc(-c2nc(N3CC4CCC(C3)O4)c3cnn(C4CCC5(CC4)OCCO5)c3n2)cc1,1.26 ± 0.075,1.45 ± 0.028,1.58 ± 0.024
CCC(=O)N1CCN(c2ccc(-n3c(=O)ccc4cnc5ccc(-c6cnc7ccccc7c6)cc5c43)cc2C(F)(F)F)CC1 [Torin 1],1.14 ± 0.024,1.24 ± 0.033,1.35 ± 0.044
COc1cc(Nc2ncc3c(n2)-c2ccc(Cl)cc2C(c2c(F)cccc2OC)=NC3)ccc1C(=O)O [Alisertib (MLN8237)],1.37 ± 0.058,1.41 ± 0.035,1.46 ± 0.047
Cc1ccc(S(=O)(=O)C=CC#N)cc1,1.19 ± 0.044,1.19 ± 0.073,1.34 ± 0.095
Cc1cc(Nc2nc(N[C@@H](C)c3ccc(F)cc3)c(C#N)cc2F)n[nH]1,1.09 ± 0.054,1.18 ± 0.028,1.31 ± 0.085
O=C(Nc1cc(C(F)(F)F)cc(C(F)(F)F)c1)c1cc(Cl)ccc1O,0.988 ± 0.04,1.04 ± 0.033,1.01 ± 0.054
NC1(Cc2ccc(Cl)cc2)CCN(c2ncnc3[nH]ccc23)CC1,1.31 ± 0.037,1.43 ± 0.058,1.68 ± 0.021
COc1cc2ncnc(Nc3ccc(O)c(Br)c3)c2cc1OC,1.04 ± 0.047,1.04 ± 0.082,1.07 ± 0.12
O=c1c(O)c(-c2ccc(O)c(O)c2)oc2cc(O)cc(O)c12 [Quercetin],1.31 ± 0.046,1.35 ± 0.071,1.43 ± 0.063
O=C1NC(=O)C(c2ccccc2[N+](=O)[O-])=C1Nc1ccc(O)c(Cl)c1,1.12 ± 0.024,1.45 ± 0.084,1.63 ± 0.063
Cn1cc(-c2cnn3c(N)c(Br)c([C@@H]4CCCNC4)nc23)cn1,1.12 ± 0.091,1.4 ± 0.22,1.54 ± 0.11
Cc1cc(Nc2ncc(Cl)c(Nc3ccccc3S(=O)(=O)C(C)C)n2)c(OC(C)C)cc1C1CCNCC1,1.2 ± 0.013,1.32 ± 0.033,1.39 ± 0.024
